Results filed as inconclusive are left out. Activity calls are given as the source filed them. Unless noted, no stated cut-off is given here; in the data, active means percent of DMSO control GFP below about 86%; inactive means the rest, inconclusive results apart.
Tests used:
[1] = rapamycin-like changes in RPL19A-GFP expression – cell-based, S. cerevisiae, multiplex flow cytometry, primary screen (AID 1862);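 further: lower values mimic rapamycin by blocking the RPL19A rise seen in DMSO cells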; conditions: S. cerevisiae RPL19A-GFP strain, flow cytometry fluorescence, 3 h; at 10 µM; stronger effect = lower value
[2] = TOR pathway GLN3 branch reporter MEP2-GFP changes – S. cerevisiae, multiplex flow cytometry, primary screen (AID 1867;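 active means GFP response, as percent of the DMSO control, above the screen-wide mean plus 3 SD, about 139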;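 further: median GFP channel fluorescence of barcode-gated MEP2-GFP cells measured by flow cytometry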); conditions: S. cerevisiae MEP2-GFP strain, 3 h, at 10 µM, stronger effect = higher value, 100% means same as DMSO wells
[3] = TOR pathway RTG branch CIT2 reporter changes – S. cerevisiae, GFP fusion, multiplex flow cytometry, primary screen (AID 1870;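 active means percent response above a set limit, the screen-wide mean plus 3 SD, cut at about 130% in these data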;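 further: barcoded CIT2-GFP strain pooled with four other GFP strains with rapamycin as positive control; median GFP fluorescence per well over plate mean of DMSO wells so 100% = DMSO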); conditions: S. cerevisiae CIT2-GFP expression, 3 h, at 10 µM, stronger effect = higher value
[4] = TOR pathway LAP4-GFP level changes – S. cerevisiae, multiplex flow cytometry, primary screen (AID 1873;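 active means GFP signal, as percent of the solvent control, above the screen mean plus 3 SD, about 149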); conditions: S. cerevisiae LAP4-GFP expression, 3 h, at 10 µM, stronger effect = higher value
[5] = yeast AGP1-GFP level changes, GLN3 branch – cell-based, multiplex flow cytometry, S. cerevisiae, primary screen (AID 1887;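 active means GFP signal above the screen-wide mean plus 3 SD, that is over about 124.5% of the solvent control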;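 further: AGP1-GFP fusion strain of S. cerevisiae within a five-strain barcoded multiplex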); conditions: 3 h, at 10 µM, stronger effect = higher value
[6] = reduced mouse 2C T cell binding to pMHC/ICAM-1 vesicles – MLPCN validation set, flow cytometry, LFA-1/ICAM-1 modulator project, pilot screen (AID 2523;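 active means response below a set limit, under 55% cells CD8-positive and vesicle-bound, and CD8 cells' 90th-percentile brightness under 279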;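 on vesicle binding response: mean PE anti-B7-1 fluorescence of CD8+ cells relative to row control; 100% = QL9-loaded vesicles with DMSO vehicle in the same plate row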); conditions: 2C mouse CD8+ T cells, at 7 µM, stronger effect = lower value; double positive events: measured here: CD8+/vesicle+ event percentage
[7] = target: Integrin beta-1 (Homo sapiens) + Integrin alpha-4 (Homo sapiens) (UniProt P13612+P05556); test: alpha4beta1 integrin LIBS antibody binding reduction – U937 cells, HUTS-21 mAb, flow cytometry, validation set, VLA-4 allosteric modulator project, pilot screen (AID 2674;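 active means inhibition above 50%, about 3 SD of the validation set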;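 further: antibody binding induced by the VLA-4 ligand LDV present at three times its Kd; 0% = LDV ligand with antibody and no compound and 100% = antibody without LDV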); conditions: HUTS-21 LIBS mAb binding, at 6.7 µM, stronger effect = higher value, binding induced by LDV ligand
Sequence of Integrin beta-1 (Homo sapiens) + Integrin alpha-4 (Homo sapiens) (P05556 whole entry, looked up): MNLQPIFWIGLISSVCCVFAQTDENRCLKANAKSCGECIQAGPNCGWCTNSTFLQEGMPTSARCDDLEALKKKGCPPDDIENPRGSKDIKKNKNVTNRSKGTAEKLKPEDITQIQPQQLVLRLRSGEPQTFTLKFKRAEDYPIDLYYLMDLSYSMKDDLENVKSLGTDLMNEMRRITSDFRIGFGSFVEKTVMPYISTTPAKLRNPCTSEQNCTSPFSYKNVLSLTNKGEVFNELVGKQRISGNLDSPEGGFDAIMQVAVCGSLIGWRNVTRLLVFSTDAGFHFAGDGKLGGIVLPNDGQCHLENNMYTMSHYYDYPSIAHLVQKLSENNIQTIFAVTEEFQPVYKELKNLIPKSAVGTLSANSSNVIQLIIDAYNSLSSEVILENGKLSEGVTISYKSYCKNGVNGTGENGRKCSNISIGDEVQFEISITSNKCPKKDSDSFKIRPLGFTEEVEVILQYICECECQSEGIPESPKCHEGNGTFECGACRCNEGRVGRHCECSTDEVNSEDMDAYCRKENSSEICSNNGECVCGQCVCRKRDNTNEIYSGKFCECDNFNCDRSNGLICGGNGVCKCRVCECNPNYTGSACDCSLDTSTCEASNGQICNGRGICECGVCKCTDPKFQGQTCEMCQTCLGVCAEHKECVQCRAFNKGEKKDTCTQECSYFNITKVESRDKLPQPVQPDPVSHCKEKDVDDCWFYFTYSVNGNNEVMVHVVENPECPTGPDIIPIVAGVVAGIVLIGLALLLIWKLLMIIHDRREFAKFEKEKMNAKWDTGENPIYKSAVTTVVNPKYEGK
Sequence of Integrin beta-1 (Homo sapiens) + Integrin alpha-4 (Homo sapiens) (P13612 whole entry, looked up): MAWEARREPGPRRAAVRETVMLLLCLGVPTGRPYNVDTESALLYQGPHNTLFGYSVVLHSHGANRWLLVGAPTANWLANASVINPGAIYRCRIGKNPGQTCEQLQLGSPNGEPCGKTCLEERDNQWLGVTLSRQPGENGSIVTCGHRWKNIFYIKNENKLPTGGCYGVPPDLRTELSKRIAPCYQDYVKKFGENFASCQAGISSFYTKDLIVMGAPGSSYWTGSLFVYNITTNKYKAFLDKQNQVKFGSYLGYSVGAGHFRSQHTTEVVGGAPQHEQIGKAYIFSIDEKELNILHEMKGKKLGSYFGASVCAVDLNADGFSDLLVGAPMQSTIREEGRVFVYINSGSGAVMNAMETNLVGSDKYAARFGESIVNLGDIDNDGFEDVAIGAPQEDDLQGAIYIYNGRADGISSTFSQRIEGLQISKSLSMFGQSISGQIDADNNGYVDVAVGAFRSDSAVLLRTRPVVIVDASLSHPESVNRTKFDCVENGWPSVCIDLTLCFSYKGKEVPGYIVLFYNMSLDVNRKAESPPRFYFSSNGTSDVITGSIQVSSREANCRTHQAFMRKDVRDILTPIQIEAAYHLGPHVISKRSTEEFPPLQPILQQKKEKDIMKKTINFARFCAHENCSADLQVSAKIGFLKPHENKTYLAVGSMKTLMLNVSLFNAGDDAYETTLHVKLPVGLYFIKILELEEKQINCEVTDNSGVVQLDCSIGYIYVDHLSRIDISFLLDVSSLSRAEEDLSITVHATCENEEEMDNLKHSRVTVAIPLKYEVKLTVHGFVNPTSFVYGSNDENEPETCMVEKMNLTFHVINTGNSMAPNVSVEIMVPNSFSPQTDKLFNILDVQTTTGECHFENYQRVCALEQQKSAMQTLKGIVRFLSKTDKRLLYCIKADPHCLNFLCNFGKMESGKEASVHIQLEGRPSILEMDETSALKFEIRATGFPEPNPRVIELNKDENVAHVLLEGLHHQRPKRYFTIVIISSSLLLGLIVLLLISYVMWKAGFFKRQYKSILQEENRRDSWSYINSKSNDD

[8] = calorie-restriction mimetic ROS inhibitors, yeast – validation compound set, pilot screen (AID 2706;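 active means superoxide response below 65% of plate, a cut near 3 SD across the whole screen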;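 further: yeast exposed to compound for one week at 30 degrees C before staining; 100% = mean of all compound wells on the same plate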); conditions: S. cerevisiae aging, superoxide DHE fluorescence; at 10 µM; stronger effect = lower value
[9] = target: Beta-adrenergic receptor kinase 1 (Homo sapiens) (UniProt P25098); test: GRK2 binders displacing RNA aptamer, biochemical, validation, human GRK2, bead flow cytometry (AID 488806;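 active means aptamer binding inhibition above 30%, about 3 SD of noise from non-fluorescent compounds; inactive means inhibition at or below 30%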); conditions: bead-bound GRK2, FAM-aptamer displacement, at 10 µM, stronger effect = higher value
Sequence of Beta-adrenergic receptor kinase 1 (Homo sapiens) (P25098 whole entry, looked up): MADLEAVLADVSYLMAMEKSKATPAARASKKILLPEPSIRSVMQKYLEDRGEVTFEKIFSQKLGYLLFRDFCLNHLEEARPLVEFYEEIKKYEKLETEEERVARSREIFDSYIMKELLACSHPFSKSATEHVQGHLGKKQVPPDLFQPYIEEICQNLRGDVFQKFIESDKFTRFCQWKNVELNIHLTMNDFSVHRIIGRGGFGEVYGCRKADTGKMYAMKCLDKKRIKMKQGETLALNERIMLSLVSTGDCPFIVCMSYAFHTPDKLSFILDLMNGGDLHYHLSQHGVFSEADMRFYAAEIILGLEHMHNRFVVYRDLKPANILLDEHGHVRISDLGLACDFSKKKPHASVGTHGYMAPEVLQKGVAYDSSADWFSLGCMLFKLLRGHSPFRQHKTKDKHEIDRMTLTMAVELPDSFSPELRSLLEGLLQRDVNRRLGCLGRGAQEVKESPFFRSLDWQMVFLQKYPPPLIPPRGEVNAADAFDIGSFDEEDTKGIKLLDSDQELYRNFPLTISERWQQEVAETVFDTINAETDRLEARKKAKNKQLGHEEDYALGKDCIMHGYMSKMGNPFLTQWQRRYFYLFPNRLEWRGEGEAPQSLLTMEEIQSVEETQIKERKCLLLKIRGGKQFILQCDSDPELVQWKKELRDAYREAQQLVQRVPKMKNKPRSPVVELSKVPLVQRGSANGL

[10] = target: Beta-2 adrenergic receptor (Homo sapiens) (UniProt P07550); test: agonist-induced loss of surface beta2AR – cell-based, FAP fluorogen, flow cytometry, validation set, pilot screen (AID 504459;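 active means percent response above 42, roughly 3 SD of non-fluorescent test compounds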;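 further: agonist-driven loss of surface beta2AR via internalization measured by FAP dye flow cytometry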); conditions: Am2.2-beta2AR cells, at 10 µM, stronger effect = higher value
Sequence of Beta-2 adrenergic receptor (Homo sapiens) (P07550 whole entry, looked up): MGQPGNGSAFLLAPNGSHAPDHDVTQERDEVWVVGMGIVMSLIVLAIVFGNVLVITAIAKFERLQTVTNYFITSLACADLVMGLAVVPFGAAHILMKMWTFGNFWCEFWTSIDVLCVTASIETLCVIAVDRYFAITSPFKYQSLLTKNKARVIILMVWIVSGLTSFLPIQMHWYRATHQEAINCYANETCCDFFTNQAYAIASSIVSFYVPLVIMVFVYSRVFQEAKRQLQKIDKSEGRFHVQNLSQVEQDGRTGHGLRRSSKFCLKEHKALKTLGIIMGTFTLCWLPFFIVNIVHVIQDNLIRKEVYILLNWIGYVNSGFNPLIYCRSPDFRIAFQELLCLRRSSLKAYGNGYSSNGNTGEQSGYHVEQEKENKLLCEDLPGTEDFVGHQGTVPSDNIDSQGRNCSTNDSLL

[11] = target: AP-2 complex subunit beta (Homo sapiens) (UniProt P63010); test: beta-arrestin/AP2 interaction blockers – biochemical, validation set, GST-AP2 beads, flow cytometry, pilot screen (AID 504541;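 active means inhibition above 54%, about 3 SD of non-fluorescent compounds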;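 further: AP2 carries R879A mutation and is captured from E. coli lysate; bead-bound FITC arrestin peptide fluorescence measuring arrestin peptide binding to AP2; 0% = DMSO wells and 100% = excess unlabeled arrestin peptide control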); conditions: FITC arrestin peptide, at 10 µM, stronger effect = higher value, AP2 beta2 appendage fragment, R879A mutant
Sequence of AP-2 complex subunit beta (Homo sapiens) (P63010 whole entry, looked up, the tested form may be a part, one chain of several): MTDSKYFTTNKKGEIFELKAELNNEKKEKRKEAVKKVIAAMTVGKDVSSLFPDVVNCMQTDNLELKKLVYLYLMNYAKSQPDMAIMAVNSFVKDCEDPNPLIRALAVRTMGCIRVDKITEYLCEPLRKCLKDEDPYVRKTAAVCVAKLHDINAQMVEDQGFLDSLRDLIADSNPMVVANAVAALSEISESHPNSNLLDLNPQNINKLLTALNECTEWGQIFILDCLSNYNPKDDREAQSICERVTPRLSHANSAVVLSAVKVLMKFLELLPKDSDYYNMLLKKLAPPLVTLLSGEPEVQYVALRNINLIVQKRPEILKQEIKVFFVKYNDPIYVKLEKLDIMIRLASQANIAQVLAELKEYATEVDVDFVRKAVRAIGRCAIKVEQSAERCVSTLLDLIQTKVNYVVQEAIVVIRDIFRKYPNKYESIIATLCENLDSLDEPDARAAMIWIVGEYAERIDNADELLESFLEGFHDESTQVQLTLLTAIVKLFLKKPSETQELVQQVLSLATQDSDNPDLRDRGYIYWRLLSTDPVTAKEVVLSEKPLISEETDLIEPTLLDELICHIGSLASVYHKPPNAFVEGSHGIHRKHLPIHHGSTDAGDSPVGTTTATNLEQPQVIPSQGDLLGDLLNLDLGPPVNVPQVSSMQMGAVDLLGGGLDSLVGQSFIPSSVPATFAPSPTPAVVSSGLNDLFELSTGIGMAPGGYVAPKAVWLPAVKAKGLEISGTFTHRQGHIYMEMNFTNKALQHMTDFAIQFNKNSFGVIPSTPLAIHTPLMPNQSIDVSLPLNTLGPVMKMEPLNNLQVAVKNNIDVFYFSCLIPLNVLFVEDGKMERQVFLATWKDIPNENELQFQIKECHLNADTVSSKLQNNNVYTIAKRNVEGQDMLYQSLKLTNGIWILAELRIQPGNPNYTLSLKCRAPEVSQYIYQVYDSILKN

[12] = cytosolic pH regulators acting via V-ATPase – S. cerevisiae, pHLuorin, HTS validation (AID 504600; in the data active means response above about 15%;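 further: plate controls were DMSO for no effect and reference compound for full effect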); conditions: V-ATPase proton transport, at 10 µM, stronger effect = higher value
[13] = tested on: anti-desmoglein-3 scFv antibody binding to human DSG3; test: blockers of pathogenic pemphigus antibody–desmoglein-3 binding – biochemical, validation compound set, bead-based, flow cytometry, pilot screen (AID 588368;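 active means binding below the plate cutoff, the plate median minus 3 SD, with a reading above zero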;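 further: signal is the median channel fluorescence of bead-bound GFP antibody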); conditions: Protein G beads, DSG3-Fc, scFv-GFP binding, at 10 µM, stronger effect = lower value
[14] = Nile Red efflux blockade in pump-expressing yeast – validation compound set, multiplex, phenotypic, pilot screen (AID 588506;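 active means efflux inhibition above 0.42, the validation set average plus 4 SD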;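 further: Nile Red retained in cells so higher fluorescence means more efflux inhibition; 0 = negative control wells and 1 = enniatin B 25 µM full block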); conditions: S. cerevisiae pump-expressing triplex, Nile Red efflux flow cytometry; at 10 µM; stronger effect = higher value; the pumps come from Candida albicans
[15] = target: ATP-binding cassette sub-family B member 6 (Homo sapiens) (UniProt Q9NP58); test: blockers of ABCB6-driven porphyrin uptake – K562-ABCB6 cells, flow cytometry, validation set, pilot screen (AID 588550;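 active means inhibition above the screen-wide mean plus 3 SD, about 51%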;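 further: 0% = DMSO wells and 100% = benzethonium chloride 70 µM positive control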); conditions: K562-ABCB6 porphyrin accumulation, 1 h, at 10 µM, stronger effect = higher value
Sequence of ATP-binding cassette sub-family B member 6 (Homo sapiens) (Q9NP58 whole entry, looked up): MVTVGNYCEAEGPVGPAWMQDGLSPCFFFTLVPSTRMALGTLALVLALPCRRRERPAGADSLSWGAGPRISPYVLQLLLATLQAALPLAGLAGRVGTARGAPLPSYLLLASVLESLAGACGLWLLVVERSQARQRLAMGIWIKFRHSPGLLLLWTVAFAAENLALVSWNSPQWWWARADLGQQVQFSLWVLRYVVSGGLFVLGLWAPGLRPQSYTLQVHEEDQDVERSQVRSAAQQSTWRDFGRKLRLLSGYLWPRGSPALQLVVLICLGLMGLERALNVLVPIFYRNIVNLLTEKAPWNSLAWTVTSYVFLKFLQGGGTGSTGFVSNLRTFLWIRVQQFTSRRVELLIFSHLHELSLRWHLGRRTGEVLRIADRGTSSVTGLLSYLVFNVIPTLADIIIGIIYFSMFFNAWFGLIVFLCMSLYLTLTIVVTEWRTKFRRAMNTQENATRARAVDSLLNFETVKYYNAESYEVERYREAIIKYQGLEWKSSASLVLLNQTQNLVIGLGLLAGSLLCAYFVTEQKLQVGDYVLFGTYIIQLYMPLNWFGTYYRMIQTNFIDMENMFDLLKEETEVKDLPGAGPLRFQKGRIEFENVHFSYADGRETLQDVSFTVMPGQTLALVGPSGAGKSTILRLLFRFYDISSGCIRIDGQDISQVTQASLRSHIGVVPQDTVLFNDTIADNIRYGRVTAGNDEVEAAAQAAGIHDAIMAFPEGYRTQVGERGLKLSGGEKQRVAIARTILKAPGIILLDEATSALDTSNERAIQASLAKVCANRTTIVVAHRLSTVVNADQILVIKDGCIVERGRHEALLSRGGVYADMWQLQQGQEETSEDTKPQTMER

[16] = AML differentiation inducers, ER-HoxA9 marrow cells – cell-based, GFP/MAC1 double positive, flow cytometry, validation set, primary screen (AID 588685;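 active means differentiation response of at least 50%, scaled between solvent and reference control, from cells with both markers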;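 further: compound exposure lasts four days before antibody staining and flow analysis; 0% = DMSO wells and 100% = 5 µM fulvestrant positive control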); conditions: stronger effect = higher value, normalized: vehicle 0, fulvestrant 100

O=C(NCCO)c1ccc(Cl)c(Cl)c1
active: efflux inhibition (fraction of control) [14] 0.78
inactive: percent of DMSO control GFP [1] 103% | GFP response vs DMSO [2] 104% | percent response of DMSO control [3] 102% | GFP response vs DMSO [4] 99.1% | GFP response, % of DMSO [5] 107% | vesicle binding response [6] 97% | inhibition [7] -11.8% | superoxide response (% of plate) [8] 105% | aptamer binding inhibition [9] -1% | response [10] -1.25% | inhibition [11] -1.25% | response [12] 0.22% | binding (% of control) [13] 104% | inhibition [15] 9% | differentiation response [16] -10.4%
59.4%: double positive events [6]

Cc1ccc(C(=O)Nc2ccc(O)cc2C(=O)O)cc1C
58.8%: double positive events [6]
inactive: percent of DMSO control GFP [1] 105% | GFP response vs DMSO [2] 99.6% | percent response of DMSO control [3] 102% | GFP response vs DMSO [4] 75.2% | GFP response, % of DMSO [5] 86.8% | vesicle binding response [6] 274% | inhibition [7] 9.13% | superoxide response (% of plate) [8] 103% | aptamer binding inhibition [9] 3% | inhibition [11] -1.05% | response [12] 1.04% | binding (% of control) [13] 106% | efflux inhibition (fraction of control) [14] 0.05 | inhibition [15] -4% | differentiation response [16] 5.6%
active: response [10] 51.5%

Cc1cc(O)c(C(=O)Cc2csc(C)n2)c(O)c1
inactive: percent of DMSO control GFP [1] 102% | GFP response vs DMSO [2] 109% | percent response of DMSO control [3] 98.2% | GFP response vs DMSO [4] 112% | GFP response, % of DMSO [5] 96.1% | vesicle binding response [6] 15.7% | inhibition [7] 1.12% | superoxide response (% of plate) [8] 104% | aptamer binding inhibition [9] 5% | response [10] 2.72% | inhibition [11] 6.62% | response [12] -0.65% | binding (% of control) [13] 99.5% | inhibition [15] 2% | differentiation response [16] 6.49%
56.7%: double positive events [6]
active: efflux inhibition (fraction of control) [14] 0.46

CN(C)CCCN1c2ccccc2Sc2ccc(C(F)(F)F)cc21
active: inhibition [7] 53.4%
inactive: percent of DMSO control GFP [1] 99% | GFP response vs DMSO [2] 106% | percent response of DMSO control [3] 99% | GFP response vs DMSO [4] 115% | GFP response, % of DMSO [5] 113% | vesicle binding response [6] 196% | superoxide response (% of plate) [8] 88.6% | aptamer binding inhibition [9] -7% | response [10] 26.6% | inhibition [11] 29.2% | response [12] -0.19% | binding (% of control) [13] 101% | efflux inhibition (fraction of control) [14] 0.25 | inhibition [15] 6% | differentiation response [16] -18.8%
60.5%: double positive events [6]

Cc1csc(N)n1
69.2%: double positive events [6]
inactive: percent of DMSO control GFP [1] 101% | GFP response vs DMSO [2] 105% | percent response of DMSO control [3] 114% | GFP response vs DMSO [4] 86.9% | GFP response, % of DMSO [5] 101% | vesicle binding response [6] 201% | inhibition [7] -7.12% | superoxide response (% of plate) [8] 87% | aptamer binding inhibition [9] -1% | response [10] 4.23% | inhibition [11] 5.92% | response [12] -1.8% | binding (% of control) [13] 105% | efflux inhibition (fraction of control) [14] -0.31 | inhibition [15] 12% | differentiation response [16] 9.01%

CC(=O)NC(Cc1ccccc1)C(=O)OCC(=O)c1ccccc1 (stereo not drawn)
inactive: percent of DMSO control GFP [1] 96% | GFP response vs DMSO [2] 102% | percent response of DMSO control [3] 88.6% | GFP response vs DMSO [4] 106% | GFP response, % of DMSO [5] 100% | vesicle binding response [6] 144% | inhibition [7] 9.1% | superoxide response (% of plate) [8] 111% | aptamer binding inhibition [9] 3% | response [10] -9.61% | inhibition [11] 9.32% | response [12] 3.98% | binding (% of control) [13] 105% | efflux inhibition (fraction of control) [14] 0 | inhibition [15] 6% | differentiation response [16] -21.7%
65.2%: double positive events [6]

C=CCNc1nc2c(c(=O)n(C)c(=O)n2C)n1CC(=C)C
63.3%: double positive events [6]
inactive: percent of DMSO control GFP [1] 101% | GFP response vs DMSO [2] 101% | percent response of DMSO control [3] 101% | GFP response vs DMSO [4] 91.6% | GFP response, % of DMSO [5] 103% | vesicle binding response [6] 176% | inhibition [7] -16.1% | superoxide response (% of plate) [8] 103% | aptamer binding inhibition [9] 3% | response [10] -5.19% | inhibition [11] 8.24% | response [12] -4.28% | binding (% of control) [13] 104% | efflux inhibition (fraction of control) [14] -0.38 | inhibition [15] 3% | differentiation response [16] -1.88%

CC12CN3CC(C)(CN(C1)C3c1ccc(Br)cc1O)C2 (stereo not drawn)
57.2%: double positive events [6]
inactive: percent of DMSO control GFP [1] 101% | GFP response vs DMSO [2] 108% | percent response of DMSO control [3] 108% | GFP response vs DMSO [4] 123% | GFP response, % of DMSO [5] 106% | vesicle binding response [6] 197% | inhibition [7] 6.55% | superoxide response (% of plate) [8] 127% | aptamer binding inhibition [9] -3% | response [10] -11.7% | inhibition [11] -45.4% | binding (% of control) [13] 103% | efflux inhibition (fraction of control) [14] 0.21 | inhibition [15] -1% | differentiation response [16] 2.89%
active: response [12] 19%

COc1ccc2c(c1)c(=O)oc1cc3occ(C(C)(C)C)c3cc12
inactive: percent of DMSO control GFP [1] 103% | GFP response vs DMSO [2] 105% | percent response of DMSO control [3] 103% | GFP response vs DMSO [4] 109% | GFP response, % of DMSO [5] 108% | vesicle binding response [6] 138% | inhibition [7] 9.95% | superoxide response (% of plate) [8] 92.5% | aptamer binding inhibition [9] 0% | response [10] -15.7% | inhibition [11] 42.4% | binding (% of control) [13] 93.8% | efflux inhibition (fraction of control) [14] 0.21 | inhibition [15] 0% | differentiation response [16] -14.8%
active: response [12] 29.4%
60%: double positive events [6]

From PubChem BioAssay
